Assay results as given in PubChem BioAssay AID1626 (SRMLSC, 2009).
The whole screen tested about 220,000 compounds, of which about 2,000 (0.91%) were called active. Another 2% or so got no clear call; they are omitted. Not all results are given here. Entries with a potency or affinity are not part of this list. Values without a mark were called inactive. Cut-off read from the data, not from the text of the source: inconclusive = inhibition above about 80% without an active follow-up result; inactive = below that; test concentration not stated here.

assay: M. tuberculosis H37Rv growth inhibitors, H37Rv strain (AID 1626); conditions: active compounds read high, concentration not given here;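 note: bacteria incubated seven days before Alamar blue readout; 0% = bacteria only wells and 100% = bacteria with antibiotic wells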

Q: Which inhibition does the source give for `O=C(NCc1cccc(CNC(=O)c2ccco2)c1)c1ccco1` here?
A: -1.79%

Q: With `N/C(Cc1ccccc1Sc1ccccc1)=N\O` as the molecule, how does the inhibition read?
A: -3.65%

Q: With `COc1ccc(-c2csc(-c3cccs3)n2)c(OC)c1` as the molecule, how does the inhibition read?
A: 6.31%

Q: With `COc1ccc(-c2noc(-c3cccs3)n2)cc1OC` as the molecule, how does the inhibition read?
A: 10.1%

Q: Which inhibition does the source give for `O=C(CN1C(=O)NC2NC(=O)NC21)NN=C1CCCC1` (stereo unspecified) here?
A: -3.27%

Q: Which inhibition does the source give for `Cc1ccccc1N(CC(=O)NCCSCc1ccco1)S(C)(=O)=O` here?
A: -3.95%

Q: Which inhibition does the source give for `O=C(COC(=O)c1ccc(O)cc1)Nc1ccc(N2CCCCC2)cc1` here?
A: 3.59%

Q: With `CC12CCC(C(=O)Nc3ccc4c(c3)OCCO4)(OC1=O)C2(C)C` (stereo unspecified) as the molecule, how does the inhibition read?
A: -12.4%

Q: Which inhibition does the source give for `N#Cc1c(N)c(C(=O)c2ccc(Cl)cc2)n2c1CCC2` here?
A: -2.62%

Q: With `CCCCNC(=O)Nc1nnc(-c2ccccc2)o1` as the molecule, how does the inhibition read?
A: 64.8%

Q: With `CCCCOC(=O)c1nnc(-c2ccc(Cl)cc2)o1` as the molecule, how does the inhibition read?
A: -12.6%

Q: For `CC(C)C(=O)Nc1nnc(-c2ccccc2)o1`, which inhibition is on record?
A: 10.9%

Q: With `O=C(Nc1cccnc1)c1ccc(Br)s1` as the molecule, how does the inhibition read?
A: -8.07%

Q: With `CC(C)(C)C(=O)Nc1nnc(-c2ccncc2)o1` as the molecule, how does the inhibition read?
A: -0.06%

Q: Which inhibition does the source give for `CC(NC(=O)c1ccc(Br)s1)c1ccncc1` (stereo unspecified) here?
A: 0.09%

Q: With `O=C(Nc1nnc(-c2ccccc2)o1)c1cccc(N2C(=O)CCC2=O)c1` as the molecule, how does the inhibition read?
A: 7.39%

Q: For `O=C(Nc1nnc(-c2ccncc2)o1)c1ccccc1`, which inhibition is on record?
A: 68%

Q: Which inhibition does the source give for `COCCNC(=O)CCC(=O)NNc1nc2ccccc2c2nc(C)nn12` here?
A: -0.78%

Q: For `CN(C)S(=O)(=O)c1cccc(C(=O)Nc2ccccc2[N+](=O)[O-])c1`, which inhibition is on record?
A: -64.1%

Q: Which inhibition does the source give for `CC(=O)c1cccc(NC(=O)c2ccc(N(Cc3ccc(C)cc3)S(C)(=O)=O)cc2)c1` here?
A: 1.69%

Q: With `Cc1ccc(/C=N/n2c(C)cc(C)c(C#N)c2=O)cc1` as the molecule, how does the inhibition read?
A: -12.6%

Q: With `O=C(NC1(C(F)(F)F)NC(=O)N(c2ccccc2F)C1=O)c1ccncc1` (stereo unspecified) as the molecule, how does the inhibition read?
A: -15.1%

Q: Which inhibition does the source give for `Cc1nnc(N)s1` here?
A: -5.97%

Q: For `O=C(Nc1nnc(-c2ccc(Cl)cc2)o1)c1ccc(N2C(=O)CCC2=O)cc1`, which inhibition is on record?
A: 8.01%

Q: Which inhibition does the source give for `CN(C)c1ccc(C(=O)NNC(=O)c2ccc(Cl)cc2)cc1` here?
A: -8.45%

Q: Which inhibition does the source give for `O=C(CNc1cccc(C(F)(F)F)c1)N/N=C/c1cn(-c2ccccc2)nc1-c1ccccc1` here?
A: 8.35%

Q: For `CNC(=O)CSc1nc(N)c2c3c(sc2n1)CCC3`, which inhibition is on record?
A: 9.76%

Q: Which inhibition does the source give for `Cc1ccccc1NC(=O)CSc1nc(N)c2c3c(sc2n1)CSC(C)(C)C3` here?
A: 53.7%

Q: Which inhibition does the source give for `CCOC(=O)CSc1nc(N)c2c3c(sc2n1)CCCC3` here?
A: 70.6%

Q: For `CC1CCc2c(sc3nc(SCC(=O)NCc4ccco4)nc(N)c23)C1` (stereo unspecified), which inhibition is on record?
A: 7.95%

Q: Which inhibition does the source give for `NC(=O)CSc1nc(N)c2c3c(sc2n1)CCCCC3` here?
A: -1.55%

Q: For `CC(C)(C)C1CCc2c(sc3nc(SCC(=O)O)nc(N)c23)C1` (stereo unspecified), which inhibition is on record?
A: -0.64%

Q: For `CCOc1ccccc1C1C(C#N)=C(N)Oc2cc(N)ccc21` (stereo unspecified), which inhibition is on record?
A: 8.36%

Q: Which inhibition does the source give for `C=CCN1C(=O)C(C(C)CC)NC1=S` (stereo unspecified) here?
A: -2.92%

Q: For `Cc1ccc(N=C2NC(=O)C(CC(=O)NCc3ccccc3)S2)cc1C` (stereo unspecified), which inhibition is on record?
A: -1.52%

Q: For `O=C(CCc1c[nH]c2ccccc12)Nc1ccc(S(=O)(=O)Nc2ncccn2)cc1`, which inhibition is on record?
A: -2.28%

Q: With `CC1CC1C(=O)OCC(=O)Nc1cccc([N+](=O)[O-])c1` (stereo unspecified) as the molecule, how does the inhibition read?
A: -1.97%

Q: Which inhibition does the source give for `Cc1ccc(Sc2ccc(CN3CCCC3)cc2[N+](=O)[O-])cc1` here?
A: 9.11%

Q: With `CN1CCN(Cc2ccc(Sc3ccc(Cl)cc3)c([N+](=O)[O-])c2)CC1` as the molecule, how does the inhibition read?
A: 18.9%

Q: For `O=C(CN1CCOCC1)NNC(=S)Nc1ccc(Cl)cc1`, which inhibition is on record?
A: 4.8%

Q: Which inhibition does the source give for `Cc1ccc(SCC(=O)NC2CCS(=O)(=O)C2)cc1` (stereo unspecified) here?
A: 4.3%

Q: For `CCc1nc(N2CCN(Cc3ccc4c(c3)OCO4)CC2)c2oc3ccccc3c2n1`, which inhibition is on record?
A: 5.87%

Q: For `c1ccc2c(c1)oc1c(NCc3ccc4c(c3)OCO4)ncnc12`, which inhibition is on record?
A: 57.7%

Q: Which inhibition does the source give for `CCc1nc(Nc2ccc3c(c2)OCCO3)c2oc3ccccc3c2n1` here?
A: 1.04%

Q: With `Cc1nc(Nc2ccc3c(c2)OCO3)c2oc3ccccc3c2n1` as the molecule, how does the inhibition read?
A: -15.2%

Q: Which inhibition does the source give for `CC1Cc2ccccc2N1C(=O)c1cnc2ccccn2c1=O` (stereo unspecified) here?
A: -5.12%

Q: For `COc1ccc2cc(C(=O)N3CCCCCC3)sc(=O)c2c1OC`, which inhibition is on record?
A: -2.1%

Q: With `CCCCCC(=O)N1CC2(CC(c3cccc(NC(=O)CC(c4ccccc4)c4ccccc4)c3)=NO2)C[C@@H]1C(N)=O` (stereo partly specified) as the molecule, how does the inhibition read?
A: 11.1%

Q: Which inhibition does the source give for `Cc1nc(CNS(=O)(=O)c2cccs2)cs1` here?
A: 5.2%

Q: For `c1ccc2c(c1)ccc1ncccc12`, which inhibition is on record?
A: -7.23%

Q: Which inhibition does the source give for `Nc1ccc(/C=C/c2ccc3ncccc3c2)cc1` here?
A: 17.8%
